# PubChem BioAssay (NCI)
# The panel holds about 79,000 compounds, 15% with a hit somewhere; the sample as a whole holds those more often. Values without a mark were called inactive. The source made the active and inactive calls. Rule as the data show it: active = growth inhibition above about 70%; inactive = the rest.
# Test: NCI Yeast Anticancer Drug Screen. Data for the mlh1 strain (AID 171);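 also: 0% = growth of vehicle-treated control cultures of the same strain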
# Conditions: S. cerevisiae mlh1 strain growth inhibition, stronger effect = higher value
# Method: Growth inhibition of yeast strains with defined genetic alterations is measured as a screen for potential anti-cancer activity. Selected strains with alterations in DNA damage repair or cell cycle control were exposed to compounds and growth inhibition was measured relative to vehicle treated controls. The strain used in this assay is mlh1
SMILES,growth inhibition (at 1.2 µM),growth inhibition (at 3.7 µM),growth inhibition (at 11.0 µM),growth inhibition (at 33.0 µM),growth inhibition (at 100.0 µM)
Cc1cc(N(CCOS(C)(=O)=O)CCOS(C)(=O)=O)ccc1C=Nc1ccc(-c2nc(Cc3ccccc3)sc2C)cc1,-32%,-15%,46%,92% (active),97% (active)
Cc1ccc([N+]2=NC(c3ccccc3)=NN(c3ccccc3)C2)cc1,1%,4%,7%,78% (active),97% (active)
COc1cc(/C=N/Nc2nnc3c4ccccc4c4ncccc4c3n2)cc(OC)c1OC,-1%,0%,-2%,3%,6%
O=C(NNc1ccccc1)c1ccc(Cl)c(Cl)c1,-2%,-3%,-3%,8%,47%
Cc1ccc(N=Nc2ccc(O)c(=O)cc2)cc1,3%,5%,47%,83% (active),90% (active)
Nc1ncnc2c1ncn2C1OC(CO)CC1O (stereo not given),-22%,-5%,15%,66%,91% (active)
S=c1sc2c(s1)SCCS2,1%,-2%,5%,1%,3%
CCOC(=O)c1[nH]cc(C)c1-c1cccn1-c1ccc(Cl)cc1[N+](=O)[O-],17%,22%,27%,55%,96% (active)
